# Source: PubChem BioAssay (National Center for Advancing Translational Sciences (NCATS))
# The list is not random: actives were taken first. Their share in the collection is about 19%.
# HepG2 viability – kills HepG2 cells in TGF-b inhibitor counter-screen; HepG2 CAGA-GFP viability, ATP luminescence, 18 h; 410,000 compounds, 0.76% hits; Potency, µM (titrated, usually from 46.1 µM), most hits filed as cytotoxic; AID 588856
#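 HepG2 CAGA-GFP cells (1000/well, DMEM with 1% FBS) received compound, then TGF-beta at 500 pg/mL final, and were incubated 18 hours at 37 degrees C. Viability was read by CellTiter-Glo luminescence. Media-only wells were set as complete cell-killing and DMSO as no toxicity.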
# TDP1 cell CPT – growth inhibition of DT40 Tdp1-/-;hTDP1 cells with camptothecin (screen for TDP1 inhibitors) | chicken DT40 Tdp1-/-;hTDP1 cells + 20 nM CPT, ATP luminescence, 48 h | Potency, µM (doses to about 46.2 µM), most hits filed as inhibitors | 420,000 compounds, 12% hits | AID 686979; also: nearly all actives have a fitted effect of over 55% in size
#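 Cell growth measured by CellTiter-Glo luminescence after a minimum 48 h, 37 C compound exposure with 20 nM CPT in Tdp1-knockout DT40 cells stably expressing hTDP1, seeded 400/well; qHTS titration format.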
# TDP1 cell noCPT – qHTS for Inhibitors of human tyrosyl-DNA phosphodiesterase 1 (TDP1): qHTS in cells in absence of CPT | DT40 Tdp1-/- hTDP1 cells, no CPT, ATP luminescence, 48 h | Potency, µM (highest dose often 46.2 µM), actives largely listed as inhibitors | 420,000 compounds, 15% hits | AID 686978, 2013; also: nearly all actives have a fitted effect of over 55% in size
#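 Growth kinetics read by CellTiter-Glo luminescence after ≥48 hr at 37 °C. Cells: DT40 Tdp1-/- stably carrying human TDP1, 400 per well, compound exposure in the absence of CPT (DMSO vehicle).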
# TGFb inhibitor – TGF-b pathway inhibition | HepG2 CAGA-GFP TGF-b/SMAD3 reporter, GFP fluorescence, 18 h; TGF-beta stimulated, 500 pg/mL final | Potency, µM (highest dose often 46.1 µM), most hits filed as inhibitors | 410,000 compounds, 1.2% hits; also: nearly all actives have a fitted effect of over 65% in size
#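 HEPG2 CAGA-GFP, 1000 cells/well; 2 h settle, 37 C; cpd via pin tool; TGF-b 500 pg/mL final; 18 h, 37 C; GFP imaging ex488/em500-530; %Activity normalised to -TGF-b and +DMSO controls; CRC fit, curve class.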
# IL-1B inflam inh – blocks inflammasome-driven IL-1 beta release; THP-1 LPS/ATP IL-1B secretion, AlphaLISA, 16 h; hits give low values; activity change, % at 57.5 µM; 360,000 compounds, 4.7% hits; AID 743279; in the data active = activity change below about -50%; inconclusive = mostly about -30% to -49%
#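 Secreted IL-1B measured by AlphaLISA bead assay after 16 h compound exposure of THP-1 cells; compounds (final up to 57.5 uM) added 1 h before LPS (250 ng/mL) and ATP (1.25 mM) stimulation; lower signal means less secretion.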
# S-ASM inh – human S-ASM enzyme inhibition; Potency, µM (series often up to 57.5 µM), hits mostly inhibitors; 340,000 compounds, 0.006% hits; placental ASM, HMU-PC fluorogenic substrate, 60 min; AID 504937; P17405
# Target sequence (P17405 47-631 limits assumed): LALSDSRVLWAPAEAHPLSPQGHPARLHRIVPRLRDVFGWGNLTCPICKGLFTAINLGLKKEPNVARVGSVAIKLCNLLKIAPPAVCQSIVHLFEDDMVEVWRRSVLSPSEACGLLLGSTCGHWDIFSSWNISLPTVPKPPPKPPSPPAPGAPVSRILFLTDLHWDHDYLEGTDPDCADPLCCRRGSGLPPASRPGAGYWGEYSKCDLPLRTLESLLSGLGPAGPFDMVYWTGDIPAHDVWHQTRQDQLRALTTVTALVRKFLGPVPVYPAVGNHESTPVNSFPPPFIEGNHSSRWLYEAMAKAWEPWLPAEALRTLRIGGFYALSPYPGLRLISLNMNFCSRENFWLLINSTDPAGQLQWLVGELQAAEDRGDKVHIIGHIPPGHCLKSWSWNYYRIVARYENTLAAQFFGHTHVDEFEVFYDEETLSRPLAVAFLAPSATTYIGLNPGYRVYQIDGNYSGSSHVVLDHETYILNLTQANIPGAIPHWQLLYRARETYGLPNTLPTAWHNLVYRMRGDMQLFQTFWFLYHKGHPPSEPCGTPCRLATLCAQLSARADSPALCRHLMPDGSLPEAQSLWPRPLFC
#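 HMU-PC0 cleavage (9 uM final) by human placental ASM, 60 min at 37 °C following 10 min compound exposure at RT; stopped at pH 10, fluorescence Ex 386/Em 447 nm.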
# A number is an active result; – = inactive; ? = inconclusive; · = no result given; [ ] = dose if it differs, or a comment. Unless noted, calls follow the shape of the dose curve; as a rule, active = well fitted curve in the direction sought with a large enough effect; inconclusive = small, poorly fitted or top-dose-only effect, or another doubt; inactive = no such curve, though single readings can be large; an effect the other way counts as inactive or inconclusive.
SMILES,HepG2 viability,TDP1 cell CPT,TDP1 cell noCPT,TGFb inhibitor,IL-1B inflam inh,S-ASM inh
Cc1cc(C)nc(SCC(=O)N/N=C\C(Br)=C\c2ccccc2)n1,–,6.5µM,15µM,–,–,–
c1ccc(CN2CCN(Cc3c[nH]c4ccccc34)CC2)cc1,–,2.1µM,10µM,–,–,–
CC(C)(C)CC(C)(C)NCC(O)COc1c(F)cc(Br)cc1F (stereo not drawn),–,?,23µM,?,?,–
COCc1ccc(C(=O)NC2CC(C)(C)Cc3c2cnn3-c2ccc(OC)cc2)o1 (stereo not drawn),–,–,?,–,–,–
CCN1CCN(c2nc3c(c(=O)[nH]c(=O)n3C)n2Cc2ccccc2)CC1,–,–,–,–,–,–
Cc1cccc(-c2csc(NC(=O)c3cnccn3)c2C(=O)OC(C)C)c1,–,?,–,–,–,–
COc1ccc(CNC(=O)c2cccn2-c2nnc(N3CCCC3)s2)c(OC)c1,–,?,16.4µM,–,·,·
CC(=O)c1ccc(N2CCN(S(=O)(=O)c3ccc4c(c3)CC(C)N4C(C)=O)CC2)cc1 (stereo not drawn),–,23µM,7.3µM,–,–,–
Oc1ccccc1-c1nc2cnccn2c1Nc1ccc(Cl)cc1,–,?,?,6.3µM,·,·
COc1ccc(-n2c(CNC(=O)c3cccc(OC)c3OC)nnc2SC)cc1,·,–[9.04 µM],–,·,·,·
COc1ccc(Cn2nnnc2CN(Cc2cc3cc(C)ccc3[nH]c2=O)C2CCCC2)cc1,–,11.6µM,11.2µM,–,-61.2,–
COc1ccc(C(=O)Nc2ccc(-c3cc4ccccc4oc3=O)c(C)c2)cc1Br,–,?,?,–,·,·
Cc1oc(C)c2c(=O)ccc3c(c12)OC(N)=C(C#N)C3c1ccccc1 (stereo not drawn),–,?,?,–,–,–
NC(N)=N/N=C/c1ccc(Br)cc1,–,2.6µM,4.1µM,?,?,–
O=C(Oc1cccc([N+](=O)[O-])c1)c1ccc2c(=O)n3c(nc2c1)CCC3,–,–,–,–,–,–
CC(C)(C)CN1CCC(Oc2cccc(C(=O)N3CCC[C@H]3CO)c2)CC1,–,–,–,–,–,–
COc1ccc(N2CCN(C(=O)c3cccc(S(=O)(=O)N4CCc5ccccc54)c3)CC2)cc1,–,?,14.6µM,–,–,–
COc1ccc(CCCC(=O)NCCc2ccccc2)c(C)c1,–,–,–,–,–,–
CCOc1cc(N2CCOCC2)c(OCC)cc1NC(=O)c1cccc(N(C)C)c1,–,?,20.6µM,–,–,–
CN1C(=O)C(O)(CC(=O)c2cccc(-n3cccc3)c2)c2ccccc21 (stereo not drawn),–,21µM,?,–,–,–
CC1=CC2=NC(=O)/C(=C\c3cc(C)n(-c4cccc(Cl)c4)c3C)C(=N)N2O1,–,?,9.2µM,–,–,–
COc1ccc2[nH]c(C(=O)N/N=C/c3ccccc3OC)cc2c1,–,7.3µM,9.2µM,–,–,–
CC(C)(C)n1ncc2c(=O)n(Cc3ccc(SC(F)(F)F)cc3)cnc21,–,·,·,15.8µM,·,·
Cc1ccc2cc(CN(c3ccccc3C)S(=O)(=O)c3ccccc3)c(=O)[nH]c2c1,–,?,?,–,–,–
O=C(/C=C/Nc1ccccc1Oc1ccccc1)c1ccco1,–,–,?,–,?,–
SMILES,HepG2 viability,TDP1 cell CPT,TDP1 cell noCPT,TGFb inhibitor,IL-1B inflam inh,S-ASM inh
COc1cc(OC)cc(-c2c(-c3ccc(F)cc3)c3cc(-c4ccc5[nH]ccc5c4)ccc3n2C)c1,–,29µM,?,–,–,–
CCCCN(C1CCS(=O)(=O)C1)S(=O)(=O)c1cccs1 (stereo not drawn),–,–,–,–,–,–
C/C(=N\NC(=O)c1ccn(C)n1)c1ccc(NC(=O)C2CCCC2)cc1,–,–,18.4µM,–,–,–
COc1ccc(C(=O)Nc2nc3ccccc3s2)cc1OC,–,–,–,–,-88,–
COc1cc(C=NO)nc(-c2ccccn2)c1,–,1.3µM,1.2µM,?,–,–
O=C1C(c2ccnc3ccccc23)=C(O)c2ccccc21,–,13µM,11.6µM,–,–,–
O=C(c1sc2cc(F)ccc2c1Cl)N1CCN(c2ccccc2)CC1,–,–,?,–,-60,–
COc1cccc(C2CNC3(CCCC(C)C3)c3[nH]c4ccccc4c32)c1OC (stereo not drawn),–,?,23.1µM,?,?,–
O=C(NCCc1cccs1)C1CC(c2cccc([N+](=O)[O-])c2)=NO1 (stereo not drawn),–,–,–,–,–,–
CN(CC(=O)Nc1ccc(F)cc1)C(=O)COC(=O)Cc1c(F)cccc1Cl,–,–,6.51µM,–,–,–
Cn1c(-c2cccc(Br)c2)cnc1NCc1cccc(F)c1,–,?,?,–,·,·
COC(=O)c1cn(-c2ccccc2)nc1-c1ccc(OC)c(OC)c1,–,–,?,–,–,–
Nn1c(Nc2ccccc2)nc2sc3c(c2c1=O)CCCC3,–,?,?,–,–,–
Cc1ccc(C)c(NC(=O)CN2C(=O)CCc3cc(S(=O)(=O)N4CCCCC4)ccc32)c1,–,?,?,–,·,·
COc1cc2c(C(=O)N3CCN(c4cc(Cl)ccc4C)CC3)cn(CC(C)C)c(=O)c2cc1OC,–,?,–,–,·,·
Nc1nc(NCc2cccc(Cl)c2)c2[nH]cnc2n1,–,?,?,–,·,·
O=S(=O)(NCCc1nnc2ccc(SCc3ccc(C(F)(F)F)cc3)nn12)c1ccccc1,–,15µM,?,?,·,·
CCn1c(Oc2cccc(Br)c2)nc2c1c(=O)n(C)c(=O)n2C,–,–,–,–,–,–
O=[N+]([O-])c1ccc(NN=C2CC3CCC2C3)c([N+](=O)[O-])c1 (stereo not drawn),–,18.4µM,16.4µM,–,–,·
COc1ccc(S(=O)(=O)NCCSCc2ccc(Cl)cc2)cc1NC(C)=O,–,?,26µM,–,–,–
CCc1ccc2nc(N3CCN(C(=O)C(C)(C)C)CC3)sc2c1,–,?,18µM,–,–,–
COc1ccc(OC)c(N(CCN2C(=O)c3ccccc3C2=O)C(=O)CCl)c1,–,?,20.6µM,?,-104.2,·
O=C1NC(=O)N(Cc2ccccc2)CC1Br (stereo not drawn),–,–,–,–,–,–
CCCn1c(SCC(O)c2cccc(OC)c2)nc2ccccc21 (stereo not drawn),–,?,?,–,·,·
Cc1nn(-c2cc(C(F)(F)F)ccc2Cl)c2nc(C(F)(F)F)[nH]c(=O)c12,–,–,–,?,–,–
CCN1CCN(c2c(Cl)cccc2NC(=O)c2ccc3nsnc3c2)CC1,–,–,?,–,–,–
